The nature of this experiment: NCI Yeast Anticancer Drug Screen. Data for the rad18 strain (AID 177). Conditions: S. cerevisiae rad18 mutant growth inhibition, active compounds read high. The method, then: Growth inhibition of yeast strains with defined genetic alterations is measured as a screen for potential anti-cancer activity. Selected strains with alterations in DNA damage repair or cell cycle control were exposed to compounds and growth inhibition was measured relative to vehicle treated controls. The strain used in this assay is rad18

Structures are written as SMILES. This is part of a sample that, as a whole, favours compounds with a hit. Of some 79,000 tested, about 15% had one in any assay. Values without a mark were called inactive. Activity calls are given as the source filed them. No stated cut-off is given here; in the data, active means growth inhibition above about 70%; inactive means the rest.

With `CCN(CC)CCNC(=O)c1nn(-c2ccc(Cl)cc2)c2c1CCc1cc(OC)ccc1-2`, the growth inhibition runs as follows: (at 1.2 µM) -4%; (at 3.7 µM) 4%; (at 11.0 µM) 1%; (at 33.0 µM) 18%; (at 100.0 µM) 95% (active).
In the same order, the values of `O=Nn1c2ccccc2c2ccccc21` are 9%, 7%, -9%, 24% and 86% (active).
In the same order, the values of `O=S(=O)(c1cc(Cl)ccc1O)c1cc(Cl)ccc1O` are 26%, 84% (active), 98% (active), 99% (active) and 99% (active).
The corresponding values for `CNc1ccc(Cc2c[nH]c3ccccc23)cc1` are -54%, -64%, -51%, -8% and 20%.
With `Nc1nc(N)c2cc(Sc3ccc4ccccc4c3)ccc2n1`, the growth inhibition (at 1.2 µM) was -6%; the growth inhibition (at 3.7 µM) is 27%; the growth inhibition (at 11.0 µM) is 78% (active); the growth inhibition (at 33.0 µM) was 93% (active); the growth inhibition (at 100.0 µM) is 93% (active).
`Nc1ccc(S(=O)(=O)Nc2ccc(Nc3c4ccccc4nc4ccccc34)cc2)cc1`: the growth inhibition runs as follows: (at 1.2 µM) 17%; (at 3.7 µM) 11%; (at 11.0 µM) 6%; (at 33.0 µM) 6%; (at 100.0 µM) 58%.
With `N#Cc1sc2c(c1OC(=O)c1ccco1)c(=O)n(-c1ccccc1)c(=S)n2-c1ccccc1`, the growth inhibition was 0% (at 1.2 µM); 1% (at 3.7 µM); -17% (at 11.0 µM); 2% (at 33.0 µM); -1% (at 100.0 µM).
The corresponding values for `CC(C)(O)c1ccccc1C(c1ccccc1)c1ccccc1` are -2%, 1%, 1%, 3% and 15%.
